Test results as given in ChEMBL document CHEMBL3988442, “University of Dundee, Small-Polar-MMV Screening Library” (2021).
The whole screen tested about 48,000 compounds, of which about 13,000 (27%) showed an effect of 50% or more. The list shows a part of the results.

Each compound was assayed on Wolbachia pipientis (assay: Anti-Wolbachia Cell-Based Screen). Conditions: 5 µM.
Assay type: functional
Design: scale not given: in the data most compounds retested in dose-response had high values

Compound	Percent Effect [%]
Cc1cc(N2CCN(c3ccc(=O)[nH]n3)CC2)nc(-c2ccncc2)n1	110.1
Cc1nc(C)n(C2CCCN(C(=O)c3csc(C(C)C)n3)C2)n1 (stereo not drawn)	-3.924
CNC(=O)c1cc2c(nc1NC(C)C)CCNCC2	9.833
Cc1ccc(N2Cc3c(CN(C)C)nn(C)c3C2)nn1	-4.068
Cc1[nH]nc(CCC(=O)NCC2CCCN(C3CCCC3)C2)c1C (stereo not drawn)	91.65
Cc1ccc(-c2cc(CNc3ncnc4c3CCNCC4)no2)cc1	96.68
Cc1ccc(-c2[nH][nH]c(=O)c2CCN)cc1	116.2
CN(Cc1ccccc1)c1ncccc1CNC1CCSCC1	-9.19
CC(C)(C)OC(=O)N1CC(=O)N(Cc2ccco2)CC(O)C1 (stereo not drawn)	112.7
O=C(COC1CCCC1)N1CCC(C(O)c2ccc(F)cc2)CC1 (stereo not drawn)	6.854
Cc1noc(C)c1CCC(=O)N[C@@H]1CC[C@@H](Oc2cccnc2)[C@@H]1O	106.7
Cn1cnc(-c2nc(C(=O)NCC3CCCO3)c3ccccn23)c1 (stereo not drawn)	-2.484
O=C(O)C(F)(F)F.O=C1COC2(CCN(c3ccccn3)CC2)CN1	-3.085
Cc1nc[nH]c1CN1CCC(CNC(=O)c2cccc3cnccc23)C1 (stereo not drawn)	-8.641
Cn1ccnc1-c1cnn(CC(=O)Nc2ccnn2C)c1	-5.253
COc1cccc(-c2nccnc2C2CCN(C(C)=O)CC2)c1	-11.4
CC(C)(NC(=O)Nc1cnn(CC2CCCO2)c1)c1nccs1 (stereo not drawn)	-5.14
Cc1nc(N2CCOCC2)nc(C)c1NC(=O)c1ccco1	3.58
Cc1cc(C(=O)N2CCN(CC(O)Cn3cccn3)CC2)c(C)o1 (stereo not drawn)	3.42
Cc1nc(CN2CCCC(N(C)Cc3nc(C)c(C)o3)C2)no1 (stereo not drawn)	-3.907
O=S(=O)(N1CCOCC1)N1CCC(Oc2cnccn2)CC1	115
Cc1ccc(-c2nccn2-c2ccc(OC3CCN(C)CC3)cc2)o1	109.9
CC(CN1CCCCCC1)NCc1nncn1C1CCCCC1 (stereo not drawn)	-0.3524

Compound	Percent Effect [%]
Cc1nc(CNC2(C(=O)OC(C)(C)C)CCCC2)oc1C	-20.11
O=C(NCC(O)c1cccs1)c1sccc1OC(F)F (stereo not drawn)	2.411
O=C(c1ccc(F)c(Cl)c1)N1C[C@@H]2CC[C@H](C1)N(Cc1ccccc1)C2	2.522
CC(=O)N1CCCN(C(=O)NCc2ccc(-c3ccn[nH]3)cc2)CC1	101.6
Cc1csc(CCNc2ccc(C#N)cn2)n1	-3.132
COCc1noc(CCNc2ncnc3c2CCNCC3)n1	1.85
CN1C(=O)CC(c2cnn(C)c2)C12CCN(C(=O)c1ccc[nH]1)CC2 (stereo not drawn)	-12.5
CC(C)N1Cc2cccc(NCC(=O)N(C)C)c2C1	-13.34
O=S(=O)(NC1CC1)c1cccc(Br)c1	-14.81
COCCC(=O)N1CCN(C)c2ncccc2C1	-0.6435
CCn1ccnc1CN1CCN(c2nccc(OC)n2)CC1C (stereo not drawn)	-24.68
Cc1nn(C)c(Cl)c1C1CCCN1c1ncnc2[nH]ccc12 (stereo not drawn)	-15.05
Cc1cc(CN2CCN(C(C)c3nc(C(C)C)no3)CC2)no1 (stereo not drawn)	1.416
O=C1NCCN(CC2CCCCC2)C1CC(=O)N1CCc2n[nH]cc2C1 (stereo not drawn)	-15.6
CS(=O)(=O)c1ccc(NC(=O)NCc2ccc(F)cc2)cn1	9.509
O=C(Nc1cccc(CN2CCOC2=O)c1)N1CCOCC1	-4.373
O=c1ccc(-c2ccccc2F)nn1CCN1CCCS1(=O)=O	-2.823
CCn1cnnc1CNC(=O)N1CCN(c2ccc(OC)cc2)CC1	88.94
CC(NCc1ccc(F)cc1)c1ccc2[nH]c(=O)[nH]c2c1 (stereo not drawn)	94.79
CC(C)[C@H]1CN(c2cnccn2)C[C@@H]1NC(=O)C1(C#N)CCOCC1	90.9
Cc1cc(C)c(CNC(=O)NCc2nnc3n2CCCCC3)c(=O)[nH]1	-9.467
O=C(COc1ccccc1)N1C[C@@H]2COC[C@]2(COc2cccnc2)C1.O=C(O)C(F)(F)F	107.1
Cc1cnn(CCCNC(=O)C2CCCCN2Cc2cccnc2)c1 (stereo not drawn)	8.943

Compound	Percent Effect [%]
Cn1cccc1-c1cc(C(=O)NCCc2nnc(N)s2)[nH]n1	-4.601
COCC(=O)N1CCN(c2ncnc3cccc(F)c23)CC1	0.7263
Cc1nc(CN(C)C(=O)Nc2cccc(COC(C)C)c2C)no1	-7.168
Cc1nnc(CN2CCN(C(C)c3nc(C4CC4)no3)CC2)o1 (stereo not drawn)	96.71
Cc1cc(CN2CCN(C(C)C(=O)NCc3cccs3)CC2)no1 (stereo not drawn)	-4.683
Cn1cc(-c2csc(N3CCSCC3)n2)cn1	-8.104
CC(Cn1cc(Cl)cn1)C(=O)Nc1ccc(CN2CCCCCC2)cc1 (stereo not drawn)	106.4
Cc1ccc(N2CC[C@H]3O[C@@H](C(=O)NCc4ccco4)CC[C@H]32)nn1.O=C(O)C(F)(F)F	17.63
CN(CCO)C(=O)Nc1ccn(-c2cccc(C(F)(F)F)c2)n1	-1.058
Cc1nn(C)cc1CN(C)c1nccc(-c2cn(C)nc2C)n1	-19.87
Nc1cc(-c2cc(C(=O)O)ccc2Cl)c2cc[nH]c2n1	2.257
O=S(=O)(c1ccccc1)N1CCN(CCn2ccnc2)CC1	-17.14
CN1CCN(c2ccc(C(=O)N3CCCC(c4ncc[nH]4)C3)cc2)CC1 (stereo not drawn)	-9.853
CN1CCC(Cc2noc(CC3CC3)n2)CC1	7.965
COCC(=O)N1CCN(C(=O)c2cccs2)[C@@H](C(=O)OC)C1	-3.923
Nc1ncnc2nc(C3CCN(C(=O)Cc4ccc(F)cc4)C3)ccc12 (stereo not drawn)	118.1
Cc1noc(C2CCN(C(=O)CN(C)c3ccc(Cl)cn3)CC2)n1	-9.214
Cc1ccccc1-c1noc(CNc2ccc(F)cc2OCCO)n1	17.52
CN(C)CCNc1ccc(-c2nc(COc3ccccc3)no2)cn1	-0.8633
CCc1ccc(CN2CCC3(CC2)C(=O)N(C)CCN3CC)cc1	-23.08
Cc1nn(CCC#N)c(C)c1CCC(=O)N(C(C)C)C1CC1	-0.4171
Cc1cccc(C2CCCN2S(=O)(=O)N(C)C)n1 (stereo not drawn)	98.12
Cc1cc(N2CCC(Cc3ncccn3)C2)ncn1 (stereo not drawn)	90.07

Compound	Percent Effect [%]
CC(C)N1CCC2(CCCN(c3nccc(C(F)(F)F)n3)C2)CC1.O=C(O)C(F)(F)F	-13.26
c1cc(N2CCC(c3nnc(Cn4ccnc4)n3C3CC3)CC2)ccn1	-8.252
O=C(CN1CC(c2nc(-c3ccco3)no2)C1)NCC1CCCO1.O=C(O)C(=O)O (stereo not drawn)	8.836
O=C(O)c1ccccc1-c1ccc(CN2CCC(CO)CC2)cn1	112.1
Cc1ccccc1NS(=O)(=O)c1cc2c(c(C(=O)O)c1)OCCO2	-5.791
Fc1ccccc1C(CNc1ccncn1)N1CCCC1 (stereo not drawn)	123.2
CCCS(=O)(=O)NCc1cccnc1Oc1ccc(C)nc1	-8.382
COC(=O)C(c1cc(F)ccc1F)N(C)C(=O)c1ccnc(C)n1 (stereo not drawn)	4.378
CCn1nc(C)cc1C(=O)NCc1nc(C)no1	111.2
CCc1ccc(CN2CCC3(CC(C(=O)NCC(C)C)=NO3)C2)o1 (stereo not drawn)	102
CCc1noc(CSc2n[nH]c(-c3ccccn3)n2)n1	-7.886
COc1cccc(-c2noc(-c3ccc(NCCCO)nc3)n2)c1OC	11.35
O=C(c1ccc(OCC2CC2)nc1)N1CCCC(n2cncn2)C1 (stereo not drawn)	-8.592
CN(C)Cc1cc(C2CCCN(S(=O)(=O)c3cccc(Cl)c3)C2)nn1C (stereo not drawn)	157.3
Cc1nc(C)c(C(=O)N2CCc3nnc(C4CCCN4C)n3CC2)s1 (stereo not drawn)	98.46
CCOCCN1CCc2cncnc2C1	24.85
COCCNC(=O)[C@@H](C)[C@@H]1CCc2c(C)cc(OCC(=O)O)c(C)c2C1	-3.996
O=C(NS(=O)(=O)c1ccccc1Cl)c1cccc2c1OCCO2	-4.478
CC(C)c1ncc(CN2C[C@@H](CN3CCC(CO)CC3)[C@@H](CO)C2)cn1	1.413
CCCC1(CO)CCCN(C(=O)CNC(N)=O)C1 (stereo not drawn)	100.2
CC(C)COCCC(=O)NCCC(=O)N1CCN(c2ccccn2)CC1	140.4
CN1CCN(c2ncccn2)CC1C(N)=O (stereo not drawn)	76.51
N#Cc1cccc(N2CCC3(CCC(=O)N(CC(N)=O)C3)CC2)n1	-17.91

Compound	Percent Effect [%]
CS(=O)(=O)N1CCc2[nH]nc(Cc3cccs3)c2C1	98.95
CNC(=O)c1cn2cc(-c3ccc(F)cc3)n(CC=C(C)C)c(=O)c2n1	0.6659
Cc1c(C(=O)N2CCC3(CCC(=O)N(CCN(C)C)C3)CC2)ccn1C	2.177
CCC(O)CN1CCN(C(=O)c2cccn2Cc2ccccc2)CC1 (stereo not drawn)	-11.52
COc1cccc(CN2CCCC2c2c(C)nn(C)c2C)c1 (stereo not drawn)	0.6284
CCCNC(=O)CC1OCCc2ccsc21 (stereo not drawn)	-18.02
COCCOc1ccnc(-c2noc([C@@H]3CCCN3CC3CC3)n2)c1	-13.12
CCN(CC)C(=O)CN(C)C(=O)c1cccn1CCc1ccccc1	1.592
CC(C)S(=O)(=O)Cc1cccc(NC(=O)c2ccc[nH]2)c1	19.64
CCn1ccc(C(=O)N2CCCN(Cc3ccccc3F)CC2)cc1=O	-3.557
CC(NC(=O)c1cccc[n+]1[O-])C1CC1 (stereo not drawn)	-12.99
O=C(c1ccc(F)cc1F)N1C[C@H]2CC[C@@H]1CN(Cc1ccccc1)C2	-4.594
NC(=O)CCOc1nc(-c2ccccc2Cl)no1	-3.331
CN(C)C(=O)CN1C[C@@H]2CC[C@H](C1)N(Cc1ccc3nsnc3c1)C2	10.45
CCOC(=O)N1[C@@H](c2ccco2)[C@@H](CO)C[C@]12CCCCNC2=O	109.7
CCC(C)Nc1ccc(-c2nc(-c3cccc(OC)c3OC)no2)cn1 (stereo not drawn)	24.9
CCc1cc(C)c(C(=O)N2CCCC2CC(=O)c2cnn(C)c2)o1 (stereo not drawn)	-2.154
CCN(CC)C(C)CNC(=O)c1cccnc1Oc1cccnc1 (stereo not drawn)	-104.8
CCS(=O)(=O)CC(=O)N1CCCC(c2noc(C(C)C)n2)C1 (stereo not drawn)	-6.108
COc1ccccc1C(C)(C)NCc1ccc(C)o1	6.664
Cn1c(CN2CCCCC2)nnc1C1CCCN(C(=O)CCC(N)=O)C1 (stereo not drawn)	11.64
